From PubChem BioAssay
Activity calls are given as the source filed them.

Key:
[1] = binders of probe aFSTL3 on microarray, primary screen, stem cell growth factor project, biochemical, small-molecule microarray, fluorescence 635/667 (AID 1064); settings: higher = more signal;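 also: measures binding of the biotinylated anti-FSTL3 antibody to printed compounds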
[2] = binders from COS7 lysate, DM2A8 probe, primary screen, torsin A project, cell lysate, small-molecule microarray, fluorescence 635/667 (AID 1065); settings: higher = more signal, COS7 lysate expressing mutant human TOR1A
[3] = binders of probe aFGF2 on microarray, primary screen, stem cell growth factor project, biochemical, small-molecule microarray, fluorescence 635/667 (AID 1067); settings: higher = more signal;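 also: measures binding of biotinylated aFGF2 protein to printed compounds on slides; z-score merges feature fluorescence and signal-to-noise across triplicate slides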
[4] = binders of probe aFGF10 on microarray, primary screen, stem cell growth factor project, biochemical, small-molecule microarray, fluorescence 635/667 (AID 1071); settings: higher = more signal;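 also: score merges 667 nm spot intensity and signal to noise from triplicate slides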
[5] = target: Neurogenic locus notch homolog protein 2 (Homo sapiens) (UniProt Q04721); assay: Notch2 binders on small-molecule microarrays, primary screen, biochemical, small-molecule microarray, 635 nm fluorescence, stem cell growth factors (AID 1073); settings: Notch2 binding, higher = more signal
[6] = target: Pro-neuregulin-1, membrane-bound isoform (Homo sapiens) (UniProt Q02297); assay: NRG1 binders on small-molecule microarrays, primary screen, psychiatric disease protein project, biochemical, small-molecule microarray, fluorescence 635/667 (AID 1075); settings: NRG1 binding, 635 nm fluorescence, higher = more signal;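 also: score combines 667 nm spot fluorescence with signal to noise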
[7] = system: Neuregulin-1 EGF-like domain; assay: binders of neuregulin-1 EGF-like domain, primary screen, biochemical, small-molecule microarray, 635 nm fluorescence (AID 1081); settings: small-molecule microarray binding, higher = more signal;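 also: binding of the protein to compounds printed on small-molecule microarray slides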
[8] = FRG1 promoter luciferase signal modulators, primary screen, FRG1 inhibition for FSHD, cell-based, C2C12 myotubes, firefly/Renilla luciferase, luminescence (AID 1084); settings: higher = more signal, called active from +8 up or from −8 down
[9] = binders of probe aFST on microarray, primary screen, stem cell growth factor project, biochemical, small-molecule microarray, fluorescence 635/667 (AID 1086); settings: higher = more signal;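 also: score merges 667 nm fluorescence with signal-to-noise of each printed compound spot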
[10] = binders of probe aHhip on microarray, primary screen, stem cell growth factor project, biochemical, small-molecule microarray, fluorescence 635/667 (AID 1087); settings: higher = more signal;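 also: score merges spot fluorescence at 667nm with spot signal to noise ratio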
[11] = system: PRMT1 (protein arginine N-methyltransferase 1); assay: PRMT1 binders on small-molecule microarrays, primary screen, biochemical, small-molecule microarray, 635 nm fluorescence (AID 1088); settings: small-molecule microarray binding, higher = more signal;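 also: binding of Prmt1 protein to compounds spotted on small-molecule microarray slides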
[12] = yeast growth modulation, basal conditions, primary screen, YJM789 clinical isolate, OD600, 24 h (AID 1089);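 also: growth of clinical yeast isolate S. cerevisiae YJM 789 seeded 1000 cells per well; test concentration not given here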; settings: S. cerevisiae YJM789 growth, higher = more signal, called active from +8 up or from −8 down
[13] = fission yeast growth modulation, primary screen, strain 972, OD600, 24 h, no modulator (AID 1090);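 also: basal condition with compound alone and no growth modifier present; test concentration not given here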; settings: S. pombe 972 growth, higher = more signal, called active from +8 up or from −8 down
[14] = S. cerevisiae growth modulation with rapamycin, primary screen, strain BY4716, OD600, 96 h (AID 1091); settings: higher = more signal, called active from +8 up or from −8 down; also: test concentration not given here
[15] = target: Torsin-1A-interacting protein 2 (Homo sapiens) (UniProt Q8NFQ8); assay: LULL1 binders on small-molecule microarray, primary screen, cell lysate, human LULL1 lysate, 635/667 nm fluorescence (AID 1092); settings: hLULL1 lysate binding, 635 nm fluorescence, higher = more signal;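 also: probe is lysate of COS7 cells overexpressing human LULL1; score merges per-feature 667 nm fluorescence with signal-to-noise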
[16] = E. coli growth modulation, two-sided OD650, primary screen, E. coli filamentation project, strain DRC41, 24 h (AID 1093); settings: OD650, 24 h, higher = more signal, called active from +8 up or from −8 down;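 also: MC1000 strain lacking acrAB efflux and sulA so SOS filamentation is blocked; test concentration not given here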
[17] = small-molecule microarray binders of probe aLefty2, primary screen, biochemical, biotinylated probe, 635/667 nm fluorescence (AID 1094); settings: higher = more signal;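 also: score merges spot fluorescence near 667 nm with spot signal-to-noise ratio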
[18] = system: Noggin (protein binding on small-molecule microarray); assay: Noggin binders on small-molecule microarray, primary screen, biochemical, 635/667 nm fluorescence (AID 1095); settings: 635 nm fluorescence, higher = more signal;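 also: score merges 667 nm feature fluorescence with signal to noise over triplicate slides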
[19] = target: Neurogenic locus notch homolog protein 3 (Homo sapiens) (UniProt Q9UM47); assay: NOTCH3 binders on small-molecule microarray, primary screen, biochemical, 635/667 nm fluorescence (AID 1096); settings: NOTCH3 binding, 635 nm fluorescence, higher = more signal
[20] = small-molecule microarray binders of probe aEGFR, primary screen, biochemical, biotinylated probe, 635/667 nm fluorescence (AID 1097); settings: higher = more signal;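 also: probe is a biotinylated anti-EGFR antibody binding compounds printed on slides; score combines fluorescence near 667 nm and signal to noise of each spot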

Chain of Neurogenic locus notch homolog protein 2 (Homo sapiens) (Q04721 whole entry, looked up, canonical isoform): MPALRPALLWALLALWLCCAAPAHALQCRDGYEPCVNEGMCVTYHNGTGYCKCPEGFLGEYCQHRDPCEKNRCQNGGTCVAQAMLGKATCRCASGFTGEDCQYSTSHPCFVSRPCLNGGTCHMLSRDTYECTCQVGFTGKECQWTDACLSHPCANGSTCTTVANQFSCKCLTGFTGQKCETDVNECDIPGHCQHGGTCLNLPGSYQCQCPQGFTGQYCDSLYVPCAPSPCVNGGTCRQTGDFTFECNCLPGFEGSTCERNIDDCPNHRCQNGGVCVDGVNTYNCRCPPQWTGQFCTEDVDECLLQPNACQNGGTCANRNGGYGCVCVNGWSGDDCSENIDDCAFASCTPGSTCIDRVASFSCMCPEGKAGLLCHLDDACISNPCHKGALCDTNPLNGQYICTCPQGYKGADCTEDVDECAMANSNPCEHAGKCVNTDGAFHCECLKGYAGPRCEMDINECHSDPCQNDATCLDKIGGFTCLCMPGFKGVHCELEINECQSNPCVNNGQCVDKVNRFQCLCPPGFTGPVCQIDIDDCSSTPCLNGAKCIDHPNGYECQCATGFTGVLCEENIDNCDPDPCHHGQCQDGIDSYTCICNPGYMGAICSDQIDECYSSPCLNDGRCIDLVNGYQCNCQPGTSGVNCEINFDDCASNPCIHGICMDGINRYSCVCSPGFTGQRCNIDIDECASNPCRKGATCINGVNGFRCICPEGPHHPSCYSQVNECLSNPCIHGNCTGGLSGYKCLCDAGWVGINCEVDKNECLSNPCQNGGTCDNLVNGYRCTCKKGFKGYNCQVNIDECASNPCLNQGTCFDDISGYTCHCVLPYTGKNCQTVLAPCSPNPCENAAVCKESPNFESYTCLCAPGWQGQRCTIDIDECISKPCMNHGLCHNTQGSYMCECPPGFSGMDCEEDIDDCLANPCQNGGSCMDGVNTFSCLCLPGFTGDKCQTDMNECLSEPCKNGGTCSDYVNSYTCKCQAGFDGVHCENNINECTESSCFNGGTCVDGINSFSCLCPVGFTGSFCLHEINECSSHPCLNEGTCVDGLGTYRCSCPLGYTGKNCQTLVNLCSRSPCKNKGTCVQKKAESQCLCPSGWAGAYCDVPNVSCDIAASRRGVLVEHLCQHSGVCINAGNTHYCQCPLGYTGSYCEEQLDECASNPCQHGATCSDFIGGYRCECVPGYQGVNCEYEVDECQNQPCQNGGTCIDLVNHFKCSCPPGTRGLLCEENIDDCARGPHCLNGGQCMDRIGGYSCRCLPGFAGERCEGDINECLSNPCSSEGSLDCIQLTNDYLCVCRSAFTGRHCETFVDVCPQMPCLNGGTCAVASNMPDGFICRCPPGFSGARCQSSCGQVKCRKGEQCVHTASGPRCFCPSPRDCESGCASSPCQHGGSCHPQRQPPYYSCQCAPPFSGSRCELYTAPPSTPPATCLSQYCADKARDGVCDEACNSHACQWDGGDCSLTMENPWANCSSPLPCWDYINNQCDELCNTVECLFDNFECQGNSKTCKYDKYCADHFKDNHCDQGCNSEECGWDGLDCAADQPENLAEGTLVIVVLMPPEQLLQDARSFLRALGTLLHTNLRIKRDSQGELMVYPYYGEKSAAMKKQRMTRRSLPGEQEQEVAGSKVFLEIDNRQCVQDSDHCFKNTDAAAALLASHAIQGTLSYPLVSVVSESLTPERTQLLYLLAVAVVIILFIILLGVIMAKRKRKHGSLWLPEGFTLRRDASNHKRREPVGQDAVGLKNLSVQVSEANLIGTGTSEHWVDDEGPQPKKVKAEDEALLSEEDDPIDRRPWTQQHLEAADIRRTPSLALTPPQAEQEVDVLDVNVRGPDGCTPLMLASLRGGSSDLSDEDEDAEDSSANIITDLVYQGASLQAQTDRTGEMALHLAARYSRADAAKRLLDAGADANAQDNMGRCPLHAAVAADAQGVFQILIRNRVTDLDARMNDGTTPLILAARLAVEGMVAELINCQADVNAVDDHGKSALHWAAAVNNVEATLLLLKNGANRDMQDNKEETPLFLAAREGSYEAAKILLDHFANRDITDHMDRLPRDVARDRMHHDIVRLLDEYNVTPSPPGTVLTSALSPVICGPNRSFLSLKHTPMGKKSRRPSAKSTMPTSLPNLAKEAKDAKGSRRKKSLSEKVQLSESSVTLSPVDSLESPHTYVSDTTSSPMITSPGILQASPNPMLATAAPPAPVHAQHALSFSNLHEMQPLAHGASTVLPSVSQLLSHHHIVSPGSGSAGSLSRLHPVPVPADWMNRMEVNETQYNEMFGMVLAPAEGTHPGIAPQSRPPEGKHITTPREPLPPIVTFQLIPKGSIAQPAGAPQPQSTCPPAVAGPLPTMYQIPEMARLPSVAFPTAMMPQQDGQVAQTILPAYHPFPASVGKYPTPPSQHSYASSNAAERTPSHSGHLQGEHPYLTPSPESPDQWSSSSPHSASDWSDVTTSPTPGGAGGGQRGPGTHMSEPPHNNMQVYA
Chain of Pro-neuregulin-1, membrane-bound isoform (Homo sapiens) (Q02297 whole entry, looked up, the tested form may be a part, canonical isoform): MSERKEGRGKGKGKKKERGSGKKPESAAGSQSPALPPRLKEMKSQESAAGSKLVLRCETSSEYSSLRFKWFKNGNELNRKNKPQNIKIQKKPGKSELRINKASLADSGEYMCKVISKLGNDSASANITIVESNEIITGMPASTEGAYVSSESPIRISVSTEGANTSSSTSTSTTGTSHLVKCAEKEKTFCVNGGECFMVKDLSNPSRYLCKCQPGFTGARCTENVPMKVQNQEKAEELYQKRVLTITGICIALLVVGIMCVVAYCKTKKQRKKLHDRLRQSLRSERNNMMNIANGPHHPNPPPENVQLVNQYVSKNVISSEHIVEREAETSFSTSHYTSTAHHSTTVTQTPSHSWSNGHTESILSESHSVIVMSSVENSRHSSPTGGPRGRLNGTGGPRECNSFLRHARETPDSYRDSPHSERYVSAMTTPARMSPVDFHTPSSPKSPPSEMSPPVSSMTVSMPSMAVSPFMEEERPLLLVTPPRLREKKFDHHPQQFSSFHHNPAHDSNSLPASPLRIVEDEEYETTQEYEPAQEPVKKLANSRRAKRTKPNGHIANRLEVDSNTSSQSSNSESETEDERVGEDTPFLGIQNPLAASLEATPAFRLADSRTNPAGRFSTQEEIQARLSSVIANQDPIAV
Chain of Torsin-1A-interacting protein 2 (Homo sapiens) (Q8NFQ8 whole entry, looked up): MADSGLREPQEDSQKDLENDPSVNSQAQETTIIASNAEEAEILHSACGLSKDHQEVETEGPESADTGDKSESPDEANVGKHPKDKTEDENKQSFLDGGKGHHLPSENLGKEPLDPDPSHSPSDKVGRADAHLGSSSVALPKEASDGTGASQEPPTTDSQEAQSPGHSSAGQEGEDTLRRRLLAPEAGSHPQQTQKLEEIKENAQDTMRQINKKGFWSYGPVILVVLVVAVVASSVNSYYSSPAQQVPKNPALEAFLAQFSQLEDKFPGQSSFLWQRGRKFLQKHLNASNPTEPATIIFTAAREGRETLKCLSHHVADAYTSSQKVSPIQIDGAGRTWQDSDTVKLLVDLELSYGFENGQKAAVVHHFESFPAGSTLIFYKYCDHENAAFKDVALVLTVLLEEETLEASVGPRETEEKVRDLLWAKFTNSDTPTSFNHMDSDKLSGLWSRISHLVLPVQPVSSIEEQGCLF

Row | Compound | composite z-score [1] | composite z-score [2] | composite z-score [3] | composite z-score [4] | composite z-score [5] | composite z-score [6] | composite z-score [7] | z-score [8] | composite z-score [9] | composite z-score [10] | composite z-score [11] | z-score [12] | z-score [13] | z-score [14] | composite z-score [15] | z-score [16] | composite z-score [17] | composite z-score [18] | composite z-score [19] | composite z-score [20]
1 | O=C(CS)NCCCCCNC(=O)[C@@H]1C[C@@H]2C(=O)NCC(=O)N2[C@@H]1c1cccc(OCCO)c1 | 0.312 | 0.389 | -0.12 | -0.161 | -0.067 | -0.515 | 1.1 | -0.612 (inactive) | -0.188 | -0.166 | 0.701 | -5.72 (inactive) | -0.31 (inactive) | -0.485 (inactive) | 2.92 | 2.71 (inactive) | -0.0823 | 0.271 | 0.328 | -0.0466
2 | COc1ccc(CCNC(=O)[C@@]2(C)c3ccccc3C(=O)N(c3ccc(C)cn3)[C@H]2c2ccc(CO)cc2)cc1 | -0.561 | -0.997 | -0.171 | -0.516 | -0.859 | 0.884 | 1.34 | 1.07 (inactive) | -0.389 | -0.13 | -0.0351 | -1.39 (inactive) | -0.739 (inactive) | -1.17 (inactive) | -0.04 | -0.121 (inactive) | 0.0851 | -0.704 | -0.736 | -0.247
3 | CC(C)CNC(=O)[C@@]1(Cc2ccccc2I)c2ccccc2C(=O)N(Cc2ccccc2C(F)(F)F)[C@H]1c1ccc(CO)cc1 | 0.0085 | 0.0038 | -0.118 | -0.128 | -1.46 | 0.89 | -0.13 | 0.49 (inactive) | -0.374 | -0.236 | 1.15 | -0.618 (inactive) | -0.0802 (inactive) | -0.403 (inactive) | 1.6 | 0.164 (inactive) | -0.101 | -0.518 | -0.771 | -0.201
4 | NCCCCCNC(=O)[C@H]1C[C@H]2C(=O)N[C@@H](Cc3ccccc3)C(=O)N2[C@H]1c1cccc(OCCO)c1 | 2.24 | 0.387 | 0.0364 | 0.116 | 0.352 | 2.05 | 0.408 | 1.27 (inactive) | 1.04 | 0.705 | 0.788 | 0.693 (inactive) | -1.42 (inactive) | -0.763 (inactive) | 1.6 | 0.631 (inactive) | 0.662 | -0.0079 | 0.478 | 0.0115
5 | CC(C)CCC[C@@H](C)[C@H]1CC[C@@]2(C)C3=C(CC[C@]12C)[C@@]1(C)CC[C@H](OC(=O)c2ccc(C(F)(F)F)nc2)C(C)(C)C1CC3 (stereo not given in full) | -0.438 | 0.441 | -0.103 | 0.312 | 0.443 | -0.323 | 0.198 | -1.46 (inactive) | -0.108 | 0.223 | -0.431 | -1.64 (inactive) | -0.769 (inactive) | -0.455 (inactive) | 0.282 | 3.05 (inactive) | -0.233 | 0.52 | 0.483 | -0.1
6 | CCCC=C(CCC)[C@@H](NS(=O)(=O)c1ccc(Cl)cc1)c1ccc(C(=O)OC)cc1 | -0.172 | -0.114 | -0.0841 | 0.484 | 0.41 | -0.194 | 0.866 | 2.58 (inactive) | 0.0699 | -0.236 | 0.687 | -0.288 (inactive) | 0.745 (inactive) | -0.825 (inactive) | 0.735 | 0.0177 (inactive) | 0.0007 | -0.392 | -1.6 | 0.0219
7 | CCOC(=O)C[C@H]1[C@H](OC(=O)c2cc3ccccc3oc2=O)[C@@H](NC(=O)CC(C)C)c2cc(OCCCO)ccc2N1C(=O)c1ccccc1 | -0.26 | 0.478 | -0.0327 | 0.667 | 0.3 | -0.0698 | 0.397 | -0.332 (inactive) | 0.128 | 0.0373 | 0.983 | -0.789 (inactive) | -0.769 (inactive) | -0.193 (inactive) | 1.52 | 2.64 (inactive) | -0.0661 | 0.805 | 0.606 | -0.0828
8 | COC(=O)[C@@]1(Cc2ccccc2)[C@H]2c3cc(C(=O)N4CCCC4)n(Cc4c(CO)[nH]cc(C)c4=O)c3C[C@H]2CN1C(=O)c1ccccc1 | 1.13 | -0.0496 | 0.2 | 0.647 | 1.63 | 1.96 | 1.17 | 1.39 (inactive) | 0.915 | -0.121 | 0.138 | -0.0602 (inactive) | 0.94 (inactive) | 0.171 (inactive) | 3.18 | -0.799 (inactive) | 0.539 | -0.218 | 0.12 | 0.0478
9 | O=C1C2C=CC(C(O)C=Cc3ccc([N+](=O)[O-])cc3)N(Nc3ccccc3F)C2C(=O)N1c1ccccc1 (stereo not given) | 0.133 | 0.537 | 0.0135 | 1.03 | 1.51 | 1.39 | 1.16 | 0.477 (inactive) | 1.11 | 0.0274 | 1.57 | 0.612 (inactive) | 2.1 (inactive) | 1.47 (inactive) | 3.1 | -1.04 (inactive) | 0.0511 | 0.0689 | 0.994 | 0.293
10 | NCCCCCNC(=O)[C@H]1C[C@H]2C(=O)N3CCC[C@H]3C(=O)N2[C@H]1c1ccc(O)cc1 | 1.39 | 1.06 | 0.197 | 0.457 | 0.698 | 1.62 | 1.23 | 0.0225 (inactive) | 1.52 | 0.399 | 1.56 | -0.948 (inactive) | -0.283 (inactive) | -0.507 (inactive) | 2.58 | -0.346 (inactive) | 0.821 | 0.813 | 0.573 | 0.426
